According to the supplement of paper PMC8975748:
Structures can show the parent of a compound that is named as a salt.

These compounds were tested on Saccharomyces cerevisiae BY4741 SeMeCo community (assay: z-score of subpopulation abundance vs DMSO median, subpopulation auxotrophic for H; higher = larger share of this subpopulation than in DMSO controls). Conditions: 10 µM; 24 h; SM minimal medium; subpopulation (auxotrophy): H.
Description: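 Fluorescent four-plasmid SeMeCo (self-establishing metabolically cooperating S. cerevisiae BY4741 community; plasmids pH-mRuby2, pL-mWasabi, pU-eCFP, pM-TagRFP657) was grown 24 h in minimal SM medium with each Selleck FDA-approved drug at 10 µM in 384-well plates. Cells were fixed and imaged by high-content confocal microscopy. For each auxotrophic subpopulation (and the prototroph), a z-score gives the deviation from the DMSO vehicle-control population median.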

SMILES	z-score of subpopulation abundance
O=C(O[C@H]1C[N+]2(CCCOc3ccccc3)CCC1CC2)C(O)(c1cccs1)c1cccs1 [Aclidinium Bromide]	-0.92
CN(C)C(=O)Oc1cccc([N+](C)(C)C)c1 [Neostigmine Bromide]	0.03
COc1cc2c(cc1OC)C1CC(=O)C(CC(C)C)CN1CC2 (centres undefined) [Tetrabenazine (Xenazine)]	0.02
C=C[C@H]1CN2CC[C@H]1C[C@H]2[C@H](O)c1ccnc2ccccc12 [Cinchonidine]	-0.15
CC(C)(O)C(Cl)(Cl)Cl [Chlorobutanol]	-0.15
Oc1cc(Cl)ccc1Oc1ccc(Cl)cc1Cl [Triclosan]	-1.93
CN(C)[C@@H]1C(=O)C(C(N)=O)=C(O)[C@@]2(O)C(=O)C3=C(O)c4c(O)cccc4[C@@](C)(O)[C@H]3[C@H](O)[C@@H]12 [Oxytetracycline (Terramycin)]	1.45
C=C(C)[C@H]1Cc2c(ccc3c2O[C@@H]2COc4cc(OC)c(OC)cc4[C@@H]2C3=O)O1 [Rotenone (Barbasco)]	0.51
NC(=O)CN1CCCC1=O [Piracetam]	1.01
CN1[C@@H]2C[C@@H](OC(=O)[C@H](CO)c3ccccc3)C[C@H]1[C@@H]1O[C@@H]12 [Scopolamine HBr trihydrate]	-0.46
CN[C@@H]1[C@@H](O)[C@@H](O[C@@H]2[C@@H](O)[C@H](O[C@H]3O[C@H](CN)CC[C@H]3N)[C@@H](N)C[C@H]2N)OC[C@]1(C)O.CN[C@@H]1[C@@H](O)[C@@H](O[C@@H]2[C@@H](O)[C@H](O[C@H]3O[C@H]([C@@H](C)N)CC[C@H]3N)[C@@H](N)C[C@H]2N)OC[C@]1(C)O.CN[C@@H]1[C@@H](O)[C@@H](O[C@@H]2[C@@H](O)[C@H](O[C@H]3O[C@H]([C@@H](C)NC)CC[C@H]3N)[C@@H](N)C[C@H]2N)OC[C@]1(C)O [Gentamicin Sulfate]	-0.2
Cc1cc(O)ccc1Cl [Chlorocresol]	-0.85
CC[C@H]1[C@@H]2C[C@H]3[C@@H]4N(C)c5ccccc5[C@]45C[C@@H]([C@@H]2[C@H]5O)N3[C@@H]1O [Ajmaline]	-0.87
N#Cc1nn(-c2c(Cl)cc(C(F)(F)F)cc2Cl)c(N)c1[S+]([O-])C(F)(F)F (centres undefined) [Fipronil]	0.48
O=c1cccc2n1C[C@@H]1CNC[C@H]2C1 [Cytisine]	-0.04
CC[C@@]1(O)C(=O)OCc2c1cc1n(c2=O)Cc2cc3ccccc3nc2-1 [Camptothecin]	-1.03
C[CH2][Hg][S]c1ccccc1C(=O)[O-].[Na+] [Thimerosal]	7.64

SMILES	z-score of subpopulation abundance
Oc1cccc2cccnc12 [8-Hydroxyquinoline]	0.93
Cn1cc(C2=C(c3cn(C4CCN(Cc5ccccn5)CC4)c4ccccc34)C(=O)NC2=O)c2ccccc21	-2.71
CC[C@@H](C(N)=O)N1CCCC1=O [Levetiracetam]	-0.46
C=CN1CCCC1=O.II [Povidone iodine]	1.96
C[N+]1(C)[C@@H]2C[C@@H](OC(=O)[C@H](CO)c3ccccc3)C[C@H]1[C@@H]1O[C@@H]12 [Methscopolamine]	0.28
COc1ccc(C(CN(C)C)C2(O)CCCCC2)cc1 (centres undefined) [Venlafaxine HCl]	-0.98
O=C(O[C@H]1C[C@H]2CC[C@@H](C1)[N+]21CCCC1)C(O)(c1ccccc1)c1ccccc1 [Trospium chloride]	-0.71
C[N+]12CCC(CC1)C(OC(=O)C(O)(c1ccccc1)c1ccccc1)C2 (centres undefined) [Clidinium Bromide]	-0.48
CN(C)[C@@H]1C(=O)C(C(N)=O)=C(O)[C@@]2(O)C(=O)C3=C(O)c4c(O)ccc(Cl)c4[C@@](C)(O)[C@H]3C[C@@H]12 [Chlortetracycline HCl]	0.94
C#C[C@]1(O)C=C[C@H]2[C@@H]3CCC4=CC(=O)CC[C@@H]4[C@H]3CC[C@@]21CC [Gestodene]	0.25
C=CC[C@]1(O)CC[C@H]2[C@@H]3CCC4=CC(=O)CCC4=C3C=C[C@@]21C [Altrenogest]	0.24
CCN(C)C(=O)Oc1cccc([C@H](C)N(C)C)c1 [Rivastigmine Tartrate]	-0.17
NCC(O)c1ccc(O)cc1 (racemic) [(+,-)-Octopamine HCl]	-1.07
CCOC(=O)Nc1ccc(NCc2ccc(F)cc2)cc1N [Retigabine]	1.45
CCN1CC2(OC(=O)c3ccccc3NC(C)=O)CCC(OC)C34C1C(CC23)C1(O)CC(OC)C2CC4C1(O)C2OC (centres undefined) [Lappaconitine]	-0.16
COc1ccc(C(CN(C)C)C2(O)CCCCC2)cc1 (centres undefined) [Venlafaxine]	-1.33
C[C@@H]1CC[C@H]2[C@@H](C)C(=O)O[C@@H]3O[C@@]4(C)CC[C@@H]1[C@]32OO4 [Artemisinin]	1.06
